The record followed here is PubChem BioAssay (NCI).

Compounds without any hit were thinned out: in the full panel of roughly 83,000, 20% have a hit.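 How to read the values: 0–100, growth inhibition (40 = 60% inhibited); 0, no net growth; -100 to 0, cell death (-40 = 40% of starting cells died; -100 = all dead).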 Values without a mark were called inactive. Active and inactive are the calls of the source. How the source made its calls: active means growth percent below 10; inactive means the rest.

Common to all, as to test: NCI-60 one-dose screen, 48 h (100 = growth as untreated, 0 = no growth, -100 = all killed)
In one assay the test system is HCT-15 colon. The conditions noted are these: 10 µM unless noted.
A further assay has as its system HT29 colon. The conditions noted are these: 10 µM unless noted.
In the next assay the test system is SNB-75 CNS. The conditions noted are these: 10 µM.
In a further assay the test system is SNB-19 CNS. The conditions noted are these: 10 µM unless noted.
The test system of a further assay is U251 CNS. The conditions noted are these: 10 µM unless noted.
The subject of the next assay is PC-3 prostate. The conditions noted are these: 10 µM unless noted.
A further assay relates to SK-MEL-5 melanoma. The conditions noted are these: 10 µM unless noted.
A further assay deals with UACC-62 melanoma. The conditions noted are these: 10 µM unless noted.
For another assay, the system named is LOX IMVI melanoma. The conditions noted are these: 10 µM unless noted.
In another assay the test system is SK-MEL-28 melanoma. The conditions noted are these: 10 µM unless noted.
For a further assay, the system named is SK-MEL-2 melanoma. The conditions noted are these: 10 µM unless noted.
Another assay deals with EKVX NSCLC. The conditions noted are these: 10 µM unless noted.
The next assay has as its system SN12C renal. The conditions noted are these: 10 µM unless noted.
In the next assay the test system is UO-31 renal. The conditions noted are these: 10 µM unless noted.
For the next assay, the system named is TK-10 renal. The conditions noted are these: 10 µM unless noted.
The next assay relates to ACHN renal. The conditions noted are these: 10 µM unless noted.
Another assay deals with CAKI-1 renal. The conditions noted are these: 10 µM unless noted.
The next assay concerns A498 renal. The conditions noted are these: 10 µM unless noted.
A further assay has as its system MOLT-4 leukemia. The conditions noted are these: 10 µM unless noted.
Another assay concerns CCRF-CEM leukemia. The conditions noted are these: 10 µM unless noted.

Turning to `O=C(Nc1ccc(Cl)c(Cl)c1)NS(=O)(=O)c1cnccc1Oc1ccc(F)cc1`, the growth in the assay with HCT-15 colon was 73.9%; in the assay with HT29 colon it was 75.1%; with SNB-75 CNS it was 79%; in the assay on SNB-19 CNS it was 57%; in the assay with U251 CNS, 56.8%; in the assay with PC-3 prostate, 22.2%. For the same molecule, the growth in the assay with SK-MEL-5 melanoma is 108%; in the assay on UACC-62 melanoma it was 59.2%; in the assay on LOX IMVI melanoma it was 83.3%; in the assay on SK-MEL-28 melanoma, 94.5%; in the assay on SK-MEL-2 melanoma, 64.3%; in the assay with EKVX NSCLC, 15.1%. Also, the growth was 76.3% with SN12C renal; 67.4% in the assay with UO-31 renal; 42.3% in the assay with TK-10 renal; 43.5% with ACHN renal; 5.6% (active) with CAKI-1 renal; 33.7% in the assay with A498 renal. Also, the growth in the assay on MOLT-4 leukemia is 52.3%.
In the case of `COc1cccc(-c2nc3sccn3c2-c2ccnc(NCCCNS(=O)(=O)c3ccc(C(F)(F)F)cc3)c2)c1`, the growth in the assay with HCT-15 colon is 38.7%; in the assay with HT29 colon, 47.2%; in the assay with SNB-19 CNS, 69.4%; in the assay with U251 CNS, 55.1%; in the assay with PC-3 prostate, 29.1%; in the assay with SK-MEL-5 melanoma it was 5.99% (active). Besides, the growth is 43% with UACC-62 melanoma; 55.3% with LOX IMVI melanoma; 72.4% in the assay on SK-MEL-28 melanoma; 65.7% in the assay with SK-MEL-2 melanoma; 46% in the assay on EKVX NSCLC; 47.9% with SN12C renal. Further, the growth in the assay on UO-31 renal was 29.7%; with TK-10 renal, 85.5%; with ACHN renal it was 56%; in the assay with CAKI-1 renal, 40.3%; with A498 renal it was 43%; in the assay on CCRF-CEM leukemia it was 40.4%. For the same molecule, in the assay on MOLT-4 leukemia, the growth is 26.4%.
For the molecule `COc1cc(-c2ncn(/C=C\C(=O)OC(C)C)n2)cc(C(F)(F)F)c1`, the growth was 3.97% (active) with HCT-15 colon; -14% (active) in the assay with HT29 colon; -29.3% (active) with SNB-75 CNS; 11.8% in the assay on SNB-19 CNS; 5.83% (active) in the assay on U251 CNS; 18.2% in the assay on PC-3 prostate. Further, the growth in the assay on SK-MEL-5 melanoma was -38.4% (active); with UACC-62 melanoma, -10.9% (active); in the assay on LOX IMVI melanoma it was -73% (active); in the assay on SK-MEL-28 melanoma, -18.3% (active); in the assay with SK-MEL-2 melanoma it was -10% (active); with EKVX NSCLC, 43.6%. In addition, the growth in the assay with SN12C renal is 12.9%; in the assay on UO-31 renal, 3.53% (active); with TK-10 renal, -8.8% (active); in the assay with ACHN renal it was 11.5%; in the assay with CAKI-1 renal it was 14.3%; in the assay with A498 renal, -53.8% (active). Besides, in the assay with CCRF-CEM leukemia, the growth is 11.5%.
For the molecule `Clc1ccc2c(NC3CCC(NC4CCCCC4)CC3)ccnc2c1` (configuration not stated), the growth is 29.6% with HCT-15 colon; 7.7% (active) with HT29 colon; 79.6% with SNB-75 CNS; 81.9% in the assay with SNB-19 CNS; 35.8% in the assay on U251 CNS; 59.2% in the assay with PC-3 prostate. In addition, the growth in the assay on SK-MEL-5 melanoma was 18.6%; with UACC-62 melanoma it was -31.3% (active); in the assay on LOX IMVI melanoma, 35.6%; with SK-MEL-28 melanoma, -10.5% (active); in the assay on SK-MEL-2 melanoma, 55.2%; in the assay with EKVX NSCLC, 68.1%. Further, the growth in the assay with SN12C renal is 74.1%; in the assay on UO-31 renal it was 56.2%; with TK-10 renal it was 48.8%; in the assay with ACHN renal it was 58.2%; in the assay on CAKI-1 renal, 47.9%; in the assay with A498 renal, 62.5%. The growth in the assay on CCRF-CEM leukemia was 70.2%; with MOLT-4 leukemia it was 56.9%.
As for `N/C(=N\S(=O)(=O)c1ccccc1)Nc1nc2ccccc2s1`, the growth is 104% with HCT-15 colon; 92.1% with HT29 colon; 99% in the assay with SNB-19 CNS; 96.7% with U251 CNS; 83.9% in the assay on PC-3 prostate; 90.5% with SK-MEL-5 melanoma. Moreover, the growth with UACC-62 melanoma is 76.6%; in the assay on LOX IMVI melanoma, 97.5%; with SK-MEL-28 melanoma it was 109%; with SK-MEL-2 melanoma it was 93.1%; with EKVX NSCLC, 86.9%; in the assay on SN12C renal it was 86.1%. Further, the growth in the assay on UO-31 renal is 74.2%; in the assay with TK-10 renal it was 108%; in the assay with ACHN renal, 94.7%; with CAKI-1 renal, 89.3%; with A498 renal it was 118%; with CCRF-CEM leukemia, 109%. Also, in the assay with MOLT-4 leukemia, the growth was 99.4%.
`O=C(/C=C\c1cccc([N+](=O)[O-])c1)/C=C/c1cccc([N+](=O)[O-])c1`: the growth in the assay on HCT-15 colon was 73.5%; in the assay with HT29 colon, 9.81% (active); in the assay with SNB-19 CNS it was 94.5%; in the assay on U251 CNS, 22.6%; with PC-3 prostate, 82.1%; in the assay with SK-MEL-5 melanoma, 100%. For the same molecule, the growth with UACC-62 melanoma was 78.1%; in the assay on LOX IMVI melanoma it was -89.7% (active); in the assay with SK-MEL-28 melanoma, 102%; in the assay on SK-MEL-2 melanoma it was -38.1% (active); with EKVX NSCLC, 107%; with SN12C renal, 98.1%. The growth in the assay on UO-31 renal was 71.1%; in the assay on TK-10 renal it was 89.9%; with ACHN renal it was 89.6%; in the assay on CAKI-1 renal it was 94.2%; with A498 renal it was 90.4%; in the assay with CCRF-CEM leukemia, 74.4%. Moreover, in the assay with MOLT-4 leukemia, the growth was 94.3%.
Consider `Cc1nn(-c2ccc([N+](=O)[O-])cc2)c2ncnc(NCCc3ccccc3)c12`, for which the growth in the assay on HCT-15 colon was 95.4%; with HT29 colon it was 103%; in the assay with SNB-75 CNS, 87.9%; in the assay on U251 CNS, 102%; in the assay on PC-3 prostate, 88.7%; in the assay with SK-MEL-5 melanoma, 104%. Besides, the growth with UACC-62 melanoma is 90.5%; in the assay with LOX IMVI melanoma, 103%; with SK-MEL-28 melanoma it was 106%; with SK-MEL-2 melanoma, 110%; in the assay on EKVX NSCLC, 52.6%; with SN12C renal, 102%. In addition, the growth with UO-31 renal was 79.7%; in the assay with TK-10 renal, 108%; in the assay on ACHN renal, 99.8%; with CAKI-1 renal it was 87.2%; in the assay with A498 renal it was 81.7%; in the assay on CCRF-CEM leukemia, 100%. Besides, in the assay on MOLT-4 leukemia, the growth is 64.7%.
Consider `CCNc1nc(S(=O)(=O)CC)nc2ccccc12`, for which the growth with HCT-15 colon is 92.3%; with HT29 colon, 95.5%; in the assay with SNB-19 CNS it was 103%; with U251 CNS, 101%; in the assay on PC-3 prostate, 96.8%; in the assay with SK-MEL-5 melanoma, 90.8%. For the same molecule, the growth in the assay on UACC-62 melanoma is 90.8%; in the assay with LOX IMVI melanoma it was 101%; in the assay on SK-MEL-28 melanoma, 108%; in the assay with SK-MEL-2 melanoma, 94.6%; in the assay with EKVX NSCLC, 95%; in the assay with SN12C renal, 101%. Further, the growth in the assay on UO-31 renal is 82.4%; with TK-10 renal, 112%; with ACHN renal, 86.1%; in the assay on CAKI-1 renal, 72.8%; in the assay with A498 renal it was 113%; in the assay with CCRF-CEM leukemia it was 86.6%.
